Compound activity (PubChem)
TDP1 cell noCPT – qHTS for Inhibitors of human tyrosyl-DNA phosphodiesterase 1 (TDP1): qHTS in cells in absence of CPT; DT40 Tdp1-/- hTDP1 cells, no CPT, ATP luminescence, 48 h; Potency, µM (titrated, usually from 46.2 µM), for the others: at the top dose activity change, negative = growth inhibition, usual class: inhibitors; hit rate 15% among 420,000; note: % is set by controls: 0 for no effect and ±100 for the full control effect; nearly all actives have a fitted effect of over 55% in size
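Readout: luminescence from CellTiter-Glo after 30 min in the dark at RT. Cells: DT40 Tdp1-/- with stable hTDP1, 400/well. Exposure: compounds alone, ≥48 hr, 37 °C.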
HT1080-NT tox – kills 2HG-producing HT-1080-NT fibrosarcoma cells; HT-1080-NT fibrosarcoma viability, CellTiter-Glo ATP luminescence, 48 h; Potency, µM (titrated, usually from 46.1 µM), for inactives: at the top dose activity, negative = less viability, hits mostly cytotoxic; hit rate 1.6% among 360,000;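 note: NT is the 2HG producing partner of a matched IDH1 knockdown line; 0% = DMSO-treated cells and -100% = media-only wells without cells; nearly all actives have a fitted effect of over 55% in size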
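HT-1080-NT fibrosarcoma cells (2HG-overproducing), 750 cells/well in RPMI with 5% FBS, dosed after 2 h and incubated 48 h at 37C. CellTiter-Glo luminescence normalized to DMSO and no-cell wells; concentration-response curves fitted and classed.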
HT1080 IDH1KD tx – kills HT-1080 cells with IDH1 knockdown | hit rate 2% among 360,000 | AID 686971 | HT-1080 IDH1 knockdown viability, ATP luminescence, 48 h | Potency, µM (doses to about 46.1 µM), without a hit: top-dose activity, negative = toxicity, hits mostly cytotoxic;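 note: 0% = DMSO wells and -100% = cell-free medium wells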
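In this qHTS, HT-1080 cells depleted of IDH1 are exposed for 48 h at 37 °C to compound titrations. Toxicity is scored from CellTiter-Glo luminescence, with DMSO as full viability and medium alone as none.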
TGFb SMAD3 inh – TGF-b pathway inhibition. Potency, µM (highest dose often 46.1 µM), for inactives: at the top dose activity, negative = inhibition, most hits filed as inhibitors. hit rate 1.2% among 410,000. AID 588855. HepG2 CAGA-GFP TGF-b/SMAD3 reporter, GFP fluorescence, 18 h; TGF-beta stimulated, 500 pg/mL final; note: % is set by controls: 0 for no effect and ±100 for the full control effect; nearly all actives have a fitted effect of over 65% in size
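HEPG2 CAGA-GFP, 1000 cells/well; 2 h settle, 37 C; cpd via pin tool; TGF-b 500 pg/mL final; 18 h, 37 C; GFP imaging ex488/em500-530; %Activity normalised to -TGF-b and +DMSO controls; CRC fit, curve class.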
TDP1 cell CPT – DT40-hTDP1 cell growth loss with CPT; AID 686979; Potency, µM (top dose mostly 46.2 µM), for inactives: top-dose activity change, negative = growth inhibition, usual class: inhibitors; chicken DT40 Tdp1-/-;hTDP1 cells + 20 nM CPT, ATP luminescence, 48 h; hit rate 12% among 420,000; note: % is set by controls: 0 for no effect and ±100 for the full control effect; nearly all actives have a fitted effect of over 55% in size
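Cell growth measured by CellTiter-Glo luminescence after a minimum 48 h, 37 C compound exposure with 20 nM CPT in Tdp1-knockout DT40 cells stably expressing hTDP1, seeded 400/well; qHTS titration format.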
HepG2 tox – counter-screen for TGF-b inhibitors: cytotoxicity in HepG2 cells | HepG2 CAGA-GFP viability, ATP luminescence, 18 h | Potency, µM (doses to about 46.1 µM), for the others: at the highest dose activity change, negative = cytotoxicity, usual class: cytotoxic | hit rate 0.76% among 410,000 | AID 588856
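HepG2 CAGA-GFP cells (1000/well, DMEM with 1% FBS) received compound, then TGF-beta at 500 pg/mL final, and were incubated 18 hours at 37 degrees C. Viability was read by CellTiter-Glo luminescence. Media-only wells were set as complete cell-killing and DMSO as no toxicity.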
* = called active by the depositor; ? = inconclusive; . = no result given; [ ] = remark or other dose. Most compounds without a hit are left out; they make up all but 17% or so of the library. Calls come from the whole dose curve; as a rule, active = well fitted curve in the direction sought with a large enough effect; inconclusive = small, poorly fitted or top-dose-only effect, or another doubt; inactive = no such curve, though single readings can be large; an effect the other way counts as inactive or inconclusive. Potency is the fitted concentration of half-maximal effect.

SMILES	TDP1 cell noCPT	HT1080-NT tox	HT1080 IDH1KD tx	TGFb SMAD3 inh	TDP1 cell CPT	HepG2 tox
O=C1OC(c2ccc(F)cc2)CC1CN1CCOCC1 (stereo unspecified)	10µM*	?	16µM*	38%	5.8µM*	3%
Cn1c(=O)c2[nH]c(CSCc3ccccc3)nc2n(C)c1=O	?	11%	15%	-2%	?	-13%
CN1C(=S)N(c2cccnc2)C(=O)/C1=C\c1ccc(C(C)(C)C)cc1	15µM*	?	?	22µM*	16µM*	-58%
COc1cccc(NC(=O)C2CCN(S(=O)(=O)c3c(C)noc3/C=C/c3cccs3)CC2)c1	13µM*	.	.	?	?	-34%
O=C1NC(c2ccccc2)(C(F)(F)F)SC2=CCCCCN12 (stereo unspecified)	-22%	8%	6%	?	-27%	4%
CC[C@]12c3[nH]c4cc(-c5ccco5)ccc4c3CCN1C(=O)[C@@H](CC(=O)NC(C)(C)C)C[C@@H]2C(=O)N1CCN(C(=O)C2CC2)CC1	21µM*	0%	-2%	?	15µM*	6%
CSc1ccc(CN2CCC2(C)C(=O)NCc2ccc3c(c2)OCO3)cc1 (stereo unspecified)	?	-1%	-13%	-27%	15µM*	-37%
Cc1ccc2nc(-c3ccc(C)c(NC(=O)COc4ccc(Br)cc4)c3)oc2c1	-12%	.	.	-5%	?	-5%
Cc1nc2ccc(S(=O)(=O)NC(C(=O)NCc3ccc(Cl)cc3)C(C)C)cc2s1 (stereo unspecified)	-4%	.	.	-16%	6%	-7%
COc1ccc(S(=O)(=O)N2CCC[C@H]2C(=O)N2CCC[C@H]2C(=O)NCc2ccccc2)cc1C	?	1%	11%	.	?	.
O=C(N/N=C1\CC2CC=CC12)c1ccc(Br)cc1 (stereo unspecified)	4%	1%	-4%	-1%	-2%	-20%
CC(C)c1ccccc1NC(=O)CN(c1ccccc1)S(=O)(=O)N(C)C	-26%	.	.	-1%	?	-2%
Cc1nn(-c2cccc(C(F)(F)F)c2)c(=O)c2ccccc12	0%	-21%	-25%	-4%	-5%	-5%
CN=C1SC(CC(=O)Nc2ccccc2F)C(=O)N1/N=C/c1ccc(O)c(OC)c1 (stereo unspecified)	13µM*	?	?	-7%	23µM*	-29%
Cc1ccc2nc(NC(=O)Cc3cccs3)sc2c1	-18%	-2%[9.24 µM]	?	3%	?	-20%
CCC1CCCCN1C(=O)COC(=O)c1cncc(Br)c1 (stereo unspecified)	5%	10%	5%	-5%	-2%	7%
Cc1ccc(N2C(=O)CS/C2=N\C(=S)Nc2ccccc2)cc1	5.8µM*	-12%	-8%	5%	?	-3%
CCN(CC(=O)Nc1ccccc1OC)CC(=O)Nc1c(Cl)ccc(C)c1Cl	15µM*	-1%	5%	4%	?	-5%
COc1ccc(CN2C(=O)c3ccccc3C2c2nnnn2-c2ccc3c(c2)OCCO3)cc1OC (stereo unspecified)	21µM*	8%	15%	.	15µM*	.
COc1cccc(/C=N/Nc2nccnc2Cl)c1O	4.6µM*	?	?	-29%	3.3µM*	11µM*
CCc1ccc(NC(=O)CSc2nc(NS(=O)(=O)c3ccccc3)cc(=O)[nH]2)cc1	16µM*	?	?	?	26µM*	-28%
O=C(CCNc1ccc(F)cc1)c1cc2ccccc2o1	16µM*	-14%	-1%	?	8.2µM*	2%
CCOC(=O)N1CCN(C(=O)c2ccc(S(=O)(=O)Nc3ccc(C)cc3)cc2)CC1	10µM*	0%	-14%	-17%	9.2µM*	-2%
O=C(NCCCN1CCN(c2ccccc2)CC1)c1nnc(Cc2c(F)cccc2Cl)o1	21µM*	.	.	-10%	23µM*	-19%
O=C(NCc1ccccc1)C1(C(F)(F)F)C/C(=C\CCO)CCCO1 (stereo unspecified)	13%	9%	9%	10%	11%	-3%
SMILES	TDP1 cell noCPT	HT1080-NT tox	HT1080 IDH1KD tx	TGFb SMAD3 inh	TDP1 cell CPT	HepG2 tox
COc1ccc(-n2c(SCc3ccccn3)nc3c(c2=O)SCC3)cc1OC	-27%	-4%	1%	-8%	0%	20µM*
O=C(Nc1ccc(CN2CCOCC2)cc1)c1ccc(-c2cccc([N+](=O)[O-])c2)o1	16µM*	-1%	0%	-41%	21µM*	-41%
NS(=O)(=O)c1ccc(CNC(=O)c2ccc3c(=O)n4c(nc3c2)CCC4)cc1	3%	7%	10%	-10%	23%	2%
Cc1csc2ncnc(N3CCN(C(=S)Nc4ccc(F)cc4F)CC3)c12	15µM*	-14%	-10%	-18%	?	1%
CCOC(=O)c1cnc(N2CCN(c3ccc(C)cc3C)CC2)c2ccccc12	?	.	.	13%	?	12%
FC(F)(F)c1ccccc1-c1ccc2ncnc(NCc3cccs3)c2c1	?	.	.	.	23µM*	.
CN(C(=O)c1cccc(NC(=O)Cc2ccc(NC(=O)C3CCN(C(=O)CCc4ccccc4)CC3)cc2)c1)C1CCC1	13µM*	3%	-1%	?	13µM*	-16%
COc1ccccc1NC(=O)CC(=O)CSc1nnc(-c2ccc(C)cc2)n1-c1ccccc1	-13%	6%	1%	-7%	2%	6%
CCN(CC)S(=O)(=O)c1ccc2c(c1)N(CC(=O)N(C)Cc1ccccc1)C(=O)CO2	26µM*	.	.	-13%	?	-8%
O=C(Nc1nc2ccccc2n1Cc1ccc(Cl)cc1)c1ccco1	-27%	-12%	-13%	?	?	-21%
Cc1ccc2c(C)c(C(=O)N3CCN(C4CCS(=O)(=O)C4)CC3)oc2c1C (stereo unspecified)	-3%	-2%	-3%	-5%	-5%	6%
C/C(=N\NC(=O)COc1cccc(Br)c1)c1ccc2c(c1)OCCO2	-3%	-1%[9.24 µM]	-6%	2%	-1%	-14%
CC(O)(c1ccc(F)c(F)c1)c1nc(-c2ccc3ccccc3c2)cs1 (stereo unspecified)	?	?	?	?	18µM*	-94%
